High-throughput results as filed in PubChem BioAssay.
Most compounds without a hit are left out; they make up all but 19% or so of the library.
IL1B secr inh – qHTS for Inhibitors of Inflammasome Signaling: IL-1-beta AlphaLISA Primary Screen; activity change, % at 57.5 µM; THP-1 LPS/ATP IL-1B secretion, AlphaLISA, 16 h; hits give low values; 360,000 compounds, 4.7% hits; in the data active means activity change below about -50%; inconclusive means mostly about -30% to -49%
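Secreted IL-1B measured by AlphaLISA bead assay after 16 h compound exposure of THP-1 cells; compounds (final up to 57.5 uM) added 1 h before LPS (250 ng/mL) and ATP (1.25 mM) stimulation; lower signal means less secretion.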
Giardia kill – Small Molecules that selectively kill Giardia lamblia: qHTS; Giardia lamblia trophozoite viability; activity change, % at 7.66 µM, hits read low; 340,000 compounds, 0.15% hits; in the data active means activity change below about -80%; inconclusive means between about -30% and that limit;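 further: parasites exposed to compound for two days anaerobically before the ATP read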
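Giardia trophozoites, 100 cells per well, were exposed to compounds for 48 hrs at 37 deg C under anaerobic conditions; viability was then read as ATP content by bioluminescence after 15-30 min at room temperature.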
TDP1 block – qHTS Assay for Inhibitors of Tyrosyl-DNA Phosphodiesterase (TDP1); Tyrosyl-DNA phosphodiesterase 1 (Homo sapiens), Q9NUW8; recombinant TDP1, AlphaScreen DNA substrate cleavage; Potency, µM (top dose mostly 130 µM), for inactives: top-dose activity change, negative = inhibition, actives largely listed as inhibitors; 350,000 compounds, 0.28% hits; AID 485290, 2010; further: potency means the concentration at half of the fitted maximal effect; nearly all actives have a fitted effect of over 40% in size
Target sequence (Q9NUW8 whole entry, looked up): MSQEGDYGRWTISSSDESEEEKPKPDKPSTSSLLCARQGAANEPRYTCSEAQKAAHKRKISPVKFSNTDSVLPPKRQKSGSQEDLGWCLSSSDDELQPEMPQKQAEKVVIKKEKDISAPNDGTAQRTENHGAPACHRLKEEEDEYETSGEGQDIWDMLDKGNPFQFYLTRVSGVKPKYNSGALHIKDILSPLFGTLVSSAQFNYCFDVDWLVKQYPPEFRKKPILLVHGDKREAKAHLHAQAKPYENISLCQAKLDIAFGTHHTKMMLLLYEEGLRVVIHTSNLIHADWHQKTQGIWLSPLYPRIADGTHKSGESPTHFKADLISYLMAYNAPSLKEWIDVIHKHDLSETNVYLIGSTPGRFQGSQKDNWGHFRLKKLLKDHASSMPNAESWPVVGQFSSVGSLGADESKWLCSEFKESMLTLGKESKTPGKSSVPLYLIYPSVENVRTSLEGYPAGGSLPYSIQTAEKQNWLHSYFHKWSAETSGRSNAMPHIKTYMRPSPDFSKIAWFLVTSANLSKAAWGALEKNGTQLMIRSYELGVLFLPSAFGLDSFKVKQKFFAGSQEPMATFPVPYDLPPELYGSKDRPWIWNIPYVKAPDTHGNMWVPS
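Steps: enzyme plus compound, 15 min RT; add biotin/phosphotyrosine-FITC oligonucleotide (15 nM final), react 5 min; add donor/acceptor beads (10 ug/ml final), 10 min; read AlphaScreen. Tdp1 at 1 nM final.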
ELG1 DNA repair – qHTS screen for small molecules that inhibit ELG1-dependent DNA repair in human embryonic kidney (HEK293T) cells expressing luciferase-tagged ELG1. 330,000 compounds, 2.3% hits. AID 504467, 2011. Potency, µM (series often up to 46.1 µM), for inactives: at the top dose activity change, negative = inhibition, actives largely listed as inhibitors. HEK293T ELG1-luciferase reporter, luminescence, 16 h; DNA damage induced by 5-fluorouridine; further: potency means the concentration at half of the fitted maximal effect; nearly all actives have a fitted effect of over 55% in size
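Reporter activity after DNA damage by 5-fluorouridine is monitored. Compound-treated cells incubate 16 hr at 37 °C, then ONE-Glo is added for 30 min before luminescence reading.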
TDP1 cell noCPT – qHTS for Inhibitors of human tyrosyl-DNA phosphodiesterase 1 (TDP1): qHTS in cells in absence of CPT. DT40 Tdp1-/- hTDP1 cells, no CPT, ATP luminescence, 48 h. Potency, µM (highest dose often 46.2 µM), without a hit: at the top dose activity change, negative = growth inhibition, actives largely listed as inhibitors. 420,000 compounds, 15% hits; further: potency means the concentration at half of the fitted maximal effect; nearly all actives have a fitted effect of over 55% in size
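Luminescent ATP content (CellTiter-Glo) served as the growth readout. Knockout chicken DT40 cells expressing human TDP1 were exposed to compounds without camptothecin for a minimum 48 hr at 37 °C.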
DT40 TDP1 CPT – qHTS for Inhibitors of human tyrosyl-DNA phosphodiesterase 1 (TDP1): qHTS in cells in presence of CPT; chicken DT40 Tdp1-/-;hTDP1 cells + 20 nM CPT, ATP luminescence, 48 h; Potency, µM (titrated, usually from 46.2 µM), without a hit: at the highest dose activity change, negative = growth inhibition, hits mostly inhibitors; 420,000 compounds, 12% hits; further: potency means the concentration at half of the fitted maximal effect; nearly all actives have a fitted effect of over 55% in size
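Cell growth measured by CellTiter-Glo luminescence after a minimum 48 h, 37 C compound exposure with 20 nM CPT in Tdp1-knockout DT40 cells stably expressing hTDP1, seeded 400/well; qHTS titration format.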
* = called active by the depositor; ? = inconclusive; . = not tested or not shown; [ ] = remark or other dose. Unless noted, the call rests on the fitted dose curve; in most records, active means well fitted curve in the direction sought with a large enough effect; inconclusive means small, poorly fitted or top-dose-only effect, or another doubt; inactive means no such curve, though single readings can be large; an effect the other way counts as inactive or inconclusive. On the % scale 0 is the no-effect control and ±100 the full control effect.

SMILES	IL1B secr inh	Giardia kill	TDP1 block	ELG1 DNA repair	TDP1 cell noCPT	DT40 TDP1 CPT
Cc1ccc2c(c1)N(C(=O)CCC(=O)O)CCO2	11	21	0%	9%	?	-19%
COc1ccc(CN(C)C(=O)C2CC(=O)N(c3ccc4c(c3)OCCO4)C2)c(OC)c1 (centres undefined)	-11	-10	4%	?	16µM*	21µM*
Cc1ccc(C)c(C(=O)CSc2nc(C)cc(=O)[nH]2)c1	10	-18	0%	6%	-3%	-15%
CC(=O)Nc1ccc(S(=O)(=O)Nc2cccc(C(=O)Nc3ccccc3C(=O)O)c2)cc1	0	-11	.	-17%	-10%	?
CCNc1ncnc2c1nnn2C	.	.	-3%	.	-11%	-11%
CN(C)CCCN(C(=O)c1ccco1)c1nc2ccc(F)cc2s1	-8	2	2%	26%	?	-19%
COc1ccc(CNC(=O)C2=CC(c3ccc(OC)c(OC)c3)=NS(=O)(=O)N2C)cc1	0	-17	14%	-28%	?	?
CC(=O)c1cccc(NC(=O)C2CCN(S(=O)(=O)c3ccc4c(c3)CCCN4C(C)=O)CC2)c1	.	.	2%	.	?	?
CN(Cc1ccco1)C(=O)CN1C(=O)NC(c2ccccc2)(c2ccccc2)C1=O	-6	-5	7%	4%	-26%	-30%
Cc1cc2cc(CN(C(=O)C3CC3)C3CCCC3)c3nnnn3c2cc1C	-19	6	3%	-1%	21µM*	?
CCOC(=O)C1(Cc2cccc(OC)c2)CCN(Cc2ccccc2OC)CC1	-5	-21	-5%	?	?	-25%
COc1cc(OC)nc(Oc2ccc(N)c(C)c2)n1	28	-3	.	4%	-21%	6%
COCCNC(=O)/C(C#N)=C/c1ccc(O)c([N+](=O)[O-])c1	15	?	-8%	3%	?	-5%
c1cncc(-c2nn3c(Cn4nnc5ccccc54)nnc3s2)c1	-7	10	5%	4%	?	?
Cc1c(C(=O)N/N=C/c2ccoc2)cccc1[N+](=O)[O-]	54	8	.	25%	22%	16%
CC(C)n1cc(/C=N/NC(=O)COc2cccc3cccnc23)c2ccccc21	-78*	1	3%	?	?	?
CCCn1cnc2cc(NCc3ccc(Br)cc3)ccc21	-83*	-3	.	?	?	?
O=c1oc2cc(O)ccc2c2oc3cc(O)ccc3c12	10	-8	-3%	?	23µM*	?
Cc1cccc(N2CCN(C(=O)c3cn(C)c4ccc(S(=O)(=O)N(C)C)cc4c3=O)CC2C)c1 (centres undefined)	.	.	-2%	.	?	28%
Cc1ccn(CC(=O)NC2CCCN(Cc3ccc(CC(C)C)cc3)C2)n1 (centres undefined)	0	6	4%	2%	?	?
Fc1ccc(NCc2nc3ccccc3n2CCOc2ccccc2Cl)cc1	.	.	6%	.	?	?
CCc1ccc(S(=O)(=O)c2nnn3c2nc(NCCNC(C)=O)c2cc(Cl)ccc23)cc1	.	.	4%	.	?	?
COc1ccc(Br)cc1/C=C/C(=O)Nc1ccc(C)cc1	-67*	-5	-3%	21µM*	16µM*	16µM*
COc1cc(-c2noc(-c3ccc(NC4CCCC4)c([N+](=O)[O-])c3)n2)cc(OC)c1OC	.	.	9%	.	-26%	-20%
O=C(N/N=C/c1cccc2nccnc12)c1ccccc1O	248	39	8%	4%	3.3µM*	5.8µM*
SMILES	IL1B secr inh	Giardia kill	TDP1 block	ELG1 DNA repair	TDP1 cell noCPT	DT40 TDP1 CPT
CC(C)CCNC(=O)C12CN(Cc3ccccc3)CC1C(c1cccc([N+](=O)[O-])c1)=NO2 (centres undefined)	-12	4	6%	?	?	-29%
Fc1ccccc1N1CCN(c2ncnc3onc(-c4ccc(Cl)cc4)c23)CC1	.	.	1%	.	21µM*	-26%
CCCCCCN1C[C@H](O)[C@@H](n2cc(COC(=O)c3ccccc3)nn2)C[C@@H]1c1ccc(C)cc1	-4	.	.	.	16µM*	?
O=C(NCCc1c[nH]c2ccccc12)C(=O)NCC1OCCN1S(=O)(=O)c1ccc(Cl)cc1 (centres undefined)	7	-5	4%	13µM*	21µM*	?
O=C1CN(C(=O)c2ccc(S(=O)(=O)N3CCCCC3)cc2)C(c2ccc(F)cc2)c2cc(F)ccc2N1 (centres undefined)	.	.	6%	.	?	?
CC(C)c1nc(N(C)S(C)(=O)=O)nc(-c2ccc(F)cc2)c1/C=C/C(O)CC(O)CC(=O)O (centres undefined)	.	.	6%	.	-51%	-20%
CCOc1ccc(N2CC(NC(=O)c3ccc(Cl)cc3)CC2=O)cc1 (centres undefined)	.	.	-3%	.	?	?
CC(C)N=C(NS(=O)(=O)c1ccccc1)C(Cl)(Cl)Cl	-96*	-24	-3%	5.2µM*	2.9µM*	2.9µM*
O=Cc1cc2cc3c(cc2nc1Cl)OCCO3	15	-16	3%	?	?	?
COc1cc(-c2noc(C3CC(=O)N(c4cc(C)ccc4C)C3)n2)cc(OC)c1OC (centres undefined)	.	.	7%	.	16µM*	18µM*
Cc1cc(SCC(=O)c2ccccc2)n2ncc(-c3ccccc3)c2n1	-6	-10	3%	?	7.3µM*	?
CCOC(=O)C1(CC2CC2)CCN(C(=O)c2cc(OC)nc3ccccc23)CC1	-17	-12	1%	-1%	?	?
Cc1cc(C)c(S(=O)(=O)N2CCOC2CNC(=O)C(=O)NCCc2c[nH]c3ccccc23)c(C)c1 (centres undefined)	-8	-19	8%	?	18µM*	26µM*
CCN(CC)CCn1c(=N)n(CC(=O)c2ccc(Br)s2)c2ccccc21	.	19	0%	?	7.3µM*	5.8µM*
C=CCn1c(C)cc(C(=O)COC(=O)c2ccc(N)c([N+](=O)[O-])c2)c1C	-7	2	3%	?	16µM*	18µM*
